This is an account of results in PubChem BioAssay AID1259339 (Broad Institute, 2017).

A number with no mark means an inactive call. Activity calls are given as the source filed them.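 Rule for the calls: active = fitted AC50 no higher than ten times the top tested dose (cut at about 90 µM in these data); inconclusive = flat curve with 30 to 70% signal loss, or bad fit; inactive = AC50 beyond ten times the top dose.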 A value given as a limit tells only on which side of the number the result lay.

The nature of this assay: TruHit bead signal quenchers or artefacts – biochemical, TruHit kit, artefact control, dose response (AID 1259339). To be noted: TruHit alphaLISA kit signal interference counterscreen; series mostly up to 80 µM.
`Cc1ccc(S(=O)(=O)Cc2ccc(C(=O)N3CCC4(CC3)OCCO4)o2)cc1`: the AC50 entry was “inactive”.
For `Nc1c(C(=O)NCc2ccco2)c2nc3ccccc3nc2n1CCN1CCOCC1`, the AC50 is 56.6 µM (active).
As to `O=C(NCCc1ccccc1)c1cc2cccnc2n(Cc2ccccc2)c1=O`, the AC50 entry was “inactive”.
For `O=C(NC1(C(F)(F)F)Oc2ccc(Cl)cc2O1)N1CCC2(CC1)OCCO2` (centres undefined) the value was more than 160 µM.
